# This is a sample that favours compounds with a hit; in the whole collection about 2.1% have one here.
# Abeta rescue: qHTS for compounds that reverse cellular toxicity of Amyloid beta (A-beta) peptide in yeast: Primary Screen | yeast expressing A-beta42, growth rescue, OD600, 48 h; response scale: 0% DMSO, 100% iron-clioquinol control | AID 1347071, 2019 | hit rate 0.063% among 410,000 | Potency, µM (series often up to 46.1 µM), hits mostly activators; further: nearly all actives have a fitted effect of over 55% in size
#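 Yeast growth medium received pinned compounds, then yeast cells expressing toxic A-beta were added; plates incubated at 30 C for 48 hr. Growth read as absorbance at 600 nm, normalized to DMSO and equimolar FeCl3 plus clioquinol controls.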
# FUS yeast rescue: qHTS for Suppressors of FUS Proteinopathy: Primary screen using FUS-linked yeast assay; S. cerevisiae FUS-expressing, growth rescue, OD600, 24 h; Potency, µM (titrated, usually from 76.6 µM), usual class: activators; hit rate 0.24% among 390,000; AID 1347120, 2019;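 further: plate controls were DMSO vehicle for no effect and reference control for full effect; nearly all actives have a fitted effect of over 55% in size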
#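 Steps: raffinose overnight preculture; dilution to OD 0.005 in 2% galactose minimal medium; compound addition (concentration series); 24hr at 30C, 99% humidity; absorbance read at 600 nm.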
# TDP43 rescue: qHTS of TDP-43 Inhibitors. Potency, µM (top dose mostly 46.1 µM), inactives show top-dose growth rescue (activation), most hits filed as activators. TDP-43 expressing yeast growth rescue, BacTiter-Glo, 24 h. AID 652104, 2013. hit rate 1.8% among 410,000; further: % of control where 0% means no effect; nearly all actives have a fitted effect of over 50% in size
#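 Readout is BacTiter-Glo luminescence of cell growth, so inhibitors register as activators. TDP-43-expressing yeast at OD600=0.02 in galactose medium, after raffinose pregrowth to mid-log, were incubated with compound for 24 hr at 30 deg C.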
# aSyn rescue: qHTS of alpha-syn Inhibitors | Yeast expressing alpha-synuclein, growth rescue, BacTiter-Glo, 24 h | Potency, µM (top dose mostly 46.1 µM), without a hit: top-dose growth rescue (activation), hits mostly activators | hit rate 0.14% among 370,000; further: % of control where 0% means no effect; nearly all actives have a fitted effect of over 65% in size
#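 Galactose-induced alpha-syn yeast (OD600=0.02, raffinose-pregrown) + pinned cpd, 24 hr, 30 deg C; growth by BacTiter-Glo luminescence. Growth restoration scores as activation.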
# An asterisk follows results filed as active; i = inactive; ? = inconclusive; · = no result given; [ ] = dose if it differs, or a comment. The call rests on the fitted dose curve; in most records, active means well fitted curve in the direction sought with a large enough effect; inconclusive means small, poorly fitted or top-dose-only effect, or another doubt; inactive means no such curve, though single readings can be large; an effect the other way counts as inactive or inconclusive. Potency means the concentration at half of the fitted maximal effect.
SMILES,Abeta rescue,FUS yeast rescue,TDP43 rescue,aSyn rescue
Cc1ccc(-c2nc3cccnc3o2)cc1NC(=O)COc1ccc(C(C)(C)C)cc1,i,31.6µM*,?,-10.9%
CC(=O)Nc1cccc(C(=O)OCc2ccc([N+](=O)[O-])cc2)c1,i,i,?,-0.9%
COc1ccc(/C=N/NC(=O)c2ccn[nH]2)cc1COc1ccc([N+](=O)[O-])c(C)c1,i,i,25.1µM*,28.6%
CCOC(=O)Cc1csc(NC(=O)c2ccc(Br)cc2)n1,i,i,12.6µM*,-8.8%
CC(=O)Oc1ccc(CN2C(=O)C(CCc3ccccc3)ON=C2c2cnccn2)cc1 (stereo not drawn),i,i,14.1µM*,16.6%
COc1ccc(CCC(=O)NCCc2csc(-c3cccc(C)c3)n2)cc1,i,i,?,·
Cc1cccc(NNC(N)=S)c1,i,i,3.7%,5.3%
COc1ccccc1NC(=O)CCn1nc(-c2ccccc2OC)c2c(C)cc(C)nc21,i,i,?,11.9%
O=C(N/N=C/c1cc(Br)cc(Cl)c1O)c1ccc2c(c1)OCO2,i,i,6.31µM*,5.62µM*
CC(C)c1ccc(O)c(C(=O)c2cnn(-c3ccccc3)c2)c1,i,i,20µM*,-26.5%
Cc1ccsc1/C=C/C1=Cc2c(sc(NC(=O)CSc3n[nH]c(N)n3)c2C#N)C(C)(C)C1,i,25.1µM*,-18.7%,-0.1%
O=C(Nc1nnc(-c2ccc(F)cc2)o1)c1cccc([N+](=O)[O-])c1,?,i,11.2µM*,?
COC(=O)c1c(-c2ccccc2)[nH]c(-c2nccc3ccccc23)c1C(=O)OC,i,i,12.6%,11.4%
Cc1cccc(NC(=O)C(Cc2ccccc2)NS(=O)(=O)c2ccc3c(c2)c(=O)n(C)c(=O)n3C)c1 (stereo not drawn),i,i,-7.8%,·
CCOC(=O)Cc1csc(NC(=O)COc2ccc(C)cc2)n1,?,i,11.2µM*,-9.6%
COc1cccc(N2CCN(C(=O)CCn3nnc4ccccc43)CC2)c1,·,i,·,·
Cc1cccc(-c2nnc(NC(=O)c3ccc(Cl)cc3)o2)c1,?,i,?,7.08µM*
Cc1ccc2onc(CC(=O)N3CCN(c4ccc(F)cc4)CC3)c2c1,i,i,12.6µM*,·
Cc1nc(SCc2cccc(Oc3ccccc3)c2)n[nH]1,i,i,28.2µM*,-32.0%
COc1ccc(-c2nc(CSCC(=O)N3CCc4ccccc4C3)c(C)o2)cc1OC,i,i,?,2.7%
Cc1nn(Cc2cccc(C(=O)Nc3ccn(Cc4c(F)c(F)cc(F)c4F)n3)c2)c(C)c1[N+](=O)[O-],i,i,0.0%,-2.2%
COc1ccc(C(=O)c2cnc3ccccc3c2-c2ccccc2)cc1,i,i,35.5µM*,13.5%
Cc1ccc(C)n1-c1nnc(N2CCCC(C(=O)NCc3cccc(Cl)c3)C2)s1 (stereo not drawn),i,i,16.4%,·
O=C(CCNc1cc(Cl)cc(Cl)c1)c1cccs1,i,i,10µM*,-42.1%
N#C/C(=C(/O)COC(=O)Cc1c[nH]c2ccccc12)c1nc2ccccc2[nH]1,?,35.5µM*,-0.1%,-0.5%
SMILES,Abeta rescue,FUS yeast rescue,TDP43 rescue,aSyn rescue
O=C(CSc1ccc2c(c1)OCCO2)NCCc1ccc(Cl)cc1Cl,i,·,11.2µM*,?
Cn1nc(C(=O)NCc2cccc(Cl)c2)c2c1-c1ccccc1SC2,i,i,20µM*,·
O=C(NN=C(Cc1ccccc1)Cc1ccccc1)c1ccccc1O,i,i,-4.8%,-7.8%
O=S1(=O)CCOC[C@H](Cc2ccccc2)N1Cc1cccc(Cl)c1,i,i,?,17.1%
COc1ccc(C(C#N)=Cc2ccccc2OC)cc1,i,i,20µM*,-9.1%
CCc1ccc(-n2nc(CO)c(C(=O)NC)n2)cc1,i,i,?,·
O=C(Nc1ccc2nc(SCC(=O)N3CCc4ccccc43)sc2c1)c1ccc(F)cc1,i,i,-7.6%,·
CCCc1ccc(S(=O)(=O)N2CCC(c3nnc(-c4cccc(C)c4)o3)CC2)cc1,i,i,10.1%[9.22 µM],·
